“And” between values parts separate entries of the source, which are not always exact repeats. Equal entries are not always repeated. Inconclusive results are not listed. More than one record can exist for a structure, and the calls need not agree. The source made the active and inactive calls. Unless noted, the call rests on the fitted dose curve.
Key:
[1] = molecular target: Androgen receptor (Homo sapiens) (UniProt P10275); test: qHTS assay for small molecule agonists of androgen receptor signaling (AID 588515; active means well fitted curve in the direction sought with a large enough effect in the signal ratio, with a control signal flat; the % refers to the signal ratio; further: on the % scale 0 is the no-effect control and ±100 the full control effect); conditions: AR-UAS-bla HEK293, beta-lactamase ratio, agonist 16 h; stronger effect = higher value
Summary of the method: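 EC50 and efficacy came from Hill fits of titrations (up to 92 uM) normalized to 30 nM R1881 as 100% and DMSO as 0%. Compound exposure was 16 h at 37 C on AR-UAS-bla HEK293 cells, with a 405/460/530 nm CCF4 fluorescence read.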

[2] = molecular target: Androgen receptor (Homo sapiens) (UniProt P10275); test: qHTS assay for small molecule antagonists of androgen receptor signaling (AID 588516; active means well fitted curve in the direction sought with a large enough effect in the signal ratio, with a control signal flat, not every such curve was filed as active; the % refers to the signal ratio; further: on the % scale 0 is the no-effect control and ±100 the full control effect); conditions: AR-UAS-bla HEK293, beta-lactamase ratio, antagonist mode, 16 h; series mostly up to 76.8 µM
Summary of the method: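 Cells were plated and incubated 5 h, compounds added in titration, then R1881 (10 nM final) as agonist. After 16 h at 37 C, CCF4 substrate was loaded for 2 h at room temperature and fluorescence measured.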

[3] = molecular target: Glucocorticoid receptor (Homo sapiens) (UniProt P04150); test: qHTS assay for small molecule agonists of glucocorticoid receptor signaling (AID 588532; active means well fitted curve in the direction sought with a large enough effect in the signal ratio, with a control signal flat; the % refers to the signal ratio;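 further: 100% = dexamethasone at 0.1 µM and 0% = DMSO only wells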); conditions: HeLa MMTV-bla, beta-lactamase ratio, agonist, 18 h; stronger effect = higher value; percent of dexamethasone control, DMSO zero
Summary of the method: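 Quantitative HTS using CellSensor MMTV-bla HeLa cells in charcoal/dextran-treated serum; compounds tested up to 92 uM. After 18 h at 37 C, CCF4 dye reported reporter induction.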

[4] = qHTS assay for small molecule antagonists of peroxisome proliferator-activated receptor delta signaling (AID 588535; active means well fitted inhibition curve with a large enough effect in the signal ratio, with a control signal flat, not every such curve was filed as active; the % refers to the signal ratio;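 on max response: cells co-treated with a PPAR-delta agonist as stimulator during compound exposure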); conditions: HEK293T PPARd-UAS-bla, beta-lactamase FRET ratio, 18 h; 460 nm channel
Summary of the method: (§1)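 HEK293T PPAR-delta-UAS-bla cells, 4000/well, 2% charcoal/dextran FBS; 5 h 37 C; cpd titration; 18 h 37 C; CCF4 2 h RT; FI 460/530 nm; Hill fit → IC50, efficacy.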

[5] = molecular target: Peroxisome proliferator-activated receptor delta (Homo sapiens) (UniProt Q03181); test: as above; conditions: HEK293T PPARd-UAS-bla, beta-lactamase FRET ratio, 18 h; series mostly up to 76.7 µM
Summary of the method: as §1

[6] = molecular target: Vitamin D3 receptor (Homo sapiens) (UniProt P11473); test: qHTS assay for small molecule antagonists of vitamin D receptor signaling (AID 588541); conditions: HEK293T VDR-UAS-bla, beta-lactamase ratio, antagonist mode; series mostly up to 76.7 µM;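 further: receptor activated by calcitriol during compound treatment; on the % scale 0 is the no-effect control and ±100 the full control effect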
Summary of the method: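 Antagonist-mode beta-lactamase reporter assay: HEK293T VDR-UAS-bla cells were exposed to titrated compound alongside 1-alpha,25-dihydroxyvitamin D3 at 3 nM final for 16 h. Values were normalized to the 50 nM agonist control and DMSO basal, with IC50 and efficacy from Hill equation fits.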

[7] = molecular target: Ubiquitin carboxyl-terminal hydrolase 1 (Homo sapiens) (UniProt O94782); test: Inhibitors of USP1/UAF1: Pilot qHTS (AID 504865; active means well fitted curve in the direction sought with a large enough effect; an effect the other way counts as inactive or inconclusive; further: nearly all actives have a fitted effect of over 35% in size; further: potency means the concentration at half of the fitted maximal effect); conditions: purified USP1/UAF1, Ub-rhodamine cleavage fluorescence; series mostly up to 114 µM
Summary of the method: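 In 50mM HEPES pH 7.8 containing 0.5mM EDTA, 1mM TCEP, 0.1 mg/ml BSA and 0.01% Tween-20, 1nM USP1/UAF1 is exposed to compound for 15 min, then Ub-Rho (150nM final) is added and fluorescence is read over time.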

[8] = molecular target: Estrogen receptor (Homo sapiens) (UniProt P03372); test: qHTS assay for small molecule antagonists of estrogen receptor alpha signaling (AID 588513; active means well fitted curve in the direction sought with a large enough effect in the signal ratio, with a control signal flat, not every such curve was filed as active; the % refers to the signal ratio; further: on the % scale 0 is the no-effect control and ±100 the full control effect); conditions: ER-alpha-UAS-bla HEK293, beta-lactamase ratio, antagonist mode; series mostly up to 76.9 µM
Summary of the method: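 Fluorescence from CCF4 substrate after 2 h at room temperature gave reporter activity; cells had been exposed to compound and 0.5nM 17-beta-estradiol for 18 h at 37 C. Hill-equation fitting yielded IC50 and maximal response.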

[9] = molecular target: Estrogen receptor (Homo sapiens) (UniProt P03372); test: qHTS assay for small molecule agonists of estrogen receptor alpha signaling (AID 588514); conditions: ER-alpha-UAS-bla HEK293, beta-lactamase ratio, 18 h; series mostly up to 76.8 µM; further: nearly all actives have a fitted effect of over 70% in size; further: potency means the concentration at half of the fitted maximal effect;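 on activation: 0% = vehicle only and 100% = reference agonist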
Summary of the method: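 Cells were plated at 5000/well, incubated 4 hrs at 37 C, dosed with compound titration series, incubated 18 hrs at 37 C, loaded with CCF4 dye for 2 hrs at RT, then fluorescence was read.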

[10] = molecular target: Glucocorticoid receptor (Homo sapiens) (UniProt P04150); test: qHTS assay for small molecule antagonists of glucocorticoid receptor signaling (AID 588533; active means well fitted inhibition curve with a large enough effect in the signal ratio, with a control signal flat, not every such curve was filed as active; the % refers to the signal ratio); conditions: HeLa MMTV-bla, GRE beta-lactamase ratio, antagonist mode, 18 h; series mostly up to 76.8 µM
Summary of the method: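 Antagonist-mode qHTS: compound titrations added to GRE-bla HeLa cells, then dexamethasone 2 nM final; 18 h, 37 C. CCF4 FRET fluorescence normalized to dexamethasone and DMSO; IC50 from Hill fit.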

[11] = molecular target: Peroxisome proliferator-activated receptor gamma (Homo sapiens) (UniProt P37231); test: qHTS assay for small molecule agonists of peroxisome proliferator-activated receptor gamma signaling (AID 588536; active means well fitted curve in the direction sought with a large enough effect in the signal ratio, with a control signal flat, not every such curve was filed as active; the % refers to the signal ratio;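 further: 0% = DMSO basal wells and 100% = rosiglitazone at 2 µM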); conditions: HEK293 PPARg-UAS-bla, beta-lactamase ratio, 16 h, percent of rosiglitazone response, DMSO as zero; series mostly up to 76.7 µM
Summary of the method: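 PPAR-gamma-UAS-bla HEK293 cells in medium with 1% charcoal/dextran-treated FBS were exposed to compounds for 16 h at 37 C. Beta-lactamase activity was read with CCF4 substrate (405 nm excitation, 460/530 nm emission).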

[12] = qHTS for Inhibitors of ATXN expression: Validation of Cytotoxic Assay (AID 588349; active means well fitted curve in the direction sought with a large enough effect; an effect the other way counts as inactive or inconclusive; further: potency means the concentration at half of the fitted maximal effect); conditions: cytotoxicity counter-screen for ATXN expression inhibitors, cell viability; series mostly up to 57.1 µM
Summary of the method: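 Read-out: ATP-based luminescence (CellTiter Glo) reflecting viability of HEK293 cells after 72 hr incubation at 37 degrees C with a concentration series of each compound.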

[13] = molecular target: Peroxisome proliferator-activated receptor gamma (Homo sapiens) (UniProt P37231); test: qHTS assay for small molecule antagonists of peroxisome proliferator-activated receptor gamma signaling (AID 588537; active means well fitted inhibition curve with a large enough effect in the signal ratio, with a control signal flat, not every such curve was filed as active; the % refers to the signal ratio;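 further: reporter cells co-stimulated with 50 nM rosiglitazone agonist during compound treatment; % of control where 0% means no effect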); conditions: HEK293 PPARg-UAS-bla, beta-lactamase ratio, antagonist mode; series mostly up to 76.8 µM
Summary of the method: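 Antagonist mode, beta-lactamase reporter in HEK293; charcoal/dextran FBS 1%; 3000 cells/well, 37 C 6-6.5 h; cpd titration + rosiglitazone 50 nM final, 16 h 37 C; CCF4, 2 h RT; 460/530 nm; Hill fit → IC50, efficacy.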

[14] = molecular target: Bile acid receptor (Homo sapiens) (UniProt Q96RI1); test: qHTS assay for small molecule antagonists of farnesoid X receptor signaling (AID 588526); conditions: HEK293T FXR-UAS-bla, beta-lactamase ratio, antagonist mode; series mostly up to 76.7 µM; further: on the % scale 0 is the no-effect control and ±100 the full control effect
Summary of the method: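 Beta-lactamase reporter antagonist mode: HEK293T FXR-UAS-bla cells, titrated compound, CDCA stimulation, 16 h 37 C, CCF4 dye 2 h RT. Data normalized to CDCA 50 uM and DMSO; Hill-fit IC50.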

[15] = qHTS for Inhibitors of ATXN expression: Validation (AID 588378; active means well fitted curve in the direction sought with a large enough effect; an effect the other way counts as inactive or inconclusive; further: on the % scale 0 is the no-effect control and ±100 the full control effect; nearly all actives have a fitted effect of over 75% in size); conditions: cell-based ATXN2 expression reporter assay, luminescence; series mostly up to 57.1 µM
Summary of the method: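 Compounds were pinned onto attached HEK293 cells carrying an ATXN2-firefly luciferase construct and incubated 24 hrs at 37 degrees C. Each well then received a fluorescent viability reagent followed by luciferase substrate for end-point luminescence.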

Chain of Vitamin D3 receptor (Homo sapiens) (P11473 whole entry, looked up): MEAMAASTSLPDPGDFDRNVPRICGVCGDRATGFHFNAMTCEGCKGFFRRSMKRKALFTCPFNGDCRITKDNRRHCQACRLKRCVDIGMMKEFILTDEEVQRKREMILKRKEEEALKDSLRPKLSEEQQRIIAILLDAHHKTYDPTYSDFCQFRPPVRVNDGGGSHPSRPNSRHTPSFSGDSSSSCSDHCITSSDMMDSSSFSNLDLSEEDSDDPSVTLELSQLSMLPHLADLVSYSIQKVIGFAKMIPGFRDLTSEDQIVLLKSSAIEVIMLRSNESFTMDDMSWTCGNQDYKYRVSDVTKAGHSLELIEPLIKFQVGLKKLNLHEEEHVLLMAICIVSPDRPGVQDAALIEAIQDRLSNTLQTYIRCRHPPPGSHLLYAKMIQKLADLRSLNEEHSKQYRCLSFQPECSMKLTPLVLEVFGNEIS
Chain of Peroxisome proliferator-activated receptor gamma (Homo sapiens) (P37231 whole entry, looked up): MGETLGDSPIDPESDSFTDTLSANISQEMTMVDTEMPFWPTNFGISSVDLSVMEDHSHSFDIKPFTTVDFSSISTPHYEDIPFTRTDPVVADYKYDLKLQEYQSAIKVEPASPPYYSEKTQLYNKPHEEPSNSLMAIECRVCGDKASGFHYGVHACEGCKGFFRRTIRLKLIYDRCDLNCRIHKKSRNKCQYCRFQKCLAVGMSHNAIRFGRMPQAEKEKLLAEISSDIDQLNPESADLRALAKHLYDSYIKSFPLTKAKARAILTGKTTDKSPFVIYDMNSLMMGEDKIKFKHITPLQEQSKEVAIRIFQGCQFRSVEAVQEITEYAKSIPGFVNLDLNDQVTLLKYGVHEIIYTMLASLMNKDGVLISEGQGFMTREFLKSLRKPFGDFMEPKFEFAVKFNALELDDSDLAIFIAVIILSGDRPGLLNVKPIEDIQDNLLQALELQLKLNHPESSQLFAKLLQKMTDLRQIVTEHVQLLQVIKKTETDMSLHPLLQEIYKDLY
Chain of Peroxisome proliferator-activated receptor delta (Homo sapiens) (Q03181 whole entry, looked up): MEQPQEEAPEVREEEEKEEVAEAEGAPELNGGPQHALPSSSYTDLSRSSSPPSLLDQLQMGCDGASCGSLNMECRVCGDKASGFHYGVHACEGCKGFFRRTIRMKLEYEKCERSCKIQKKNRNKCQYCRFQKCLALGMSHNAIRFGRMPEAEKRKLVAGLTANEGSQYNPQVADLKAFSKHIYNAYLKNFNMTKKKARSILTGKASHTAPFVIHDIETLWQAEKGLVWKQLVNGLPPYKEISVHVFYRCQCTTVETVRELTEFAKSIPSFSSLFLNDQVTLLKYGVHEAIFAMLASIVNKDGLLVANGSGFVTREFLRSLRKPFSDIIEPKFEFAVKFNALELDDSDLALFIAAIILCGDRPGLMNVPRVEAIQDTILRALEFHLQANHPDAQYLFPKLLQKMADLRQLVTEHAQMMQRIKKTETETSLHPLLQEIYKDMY
Chain of Glucocorticoid receptor (Homo sapiens) (P04150 whole entry, looked up): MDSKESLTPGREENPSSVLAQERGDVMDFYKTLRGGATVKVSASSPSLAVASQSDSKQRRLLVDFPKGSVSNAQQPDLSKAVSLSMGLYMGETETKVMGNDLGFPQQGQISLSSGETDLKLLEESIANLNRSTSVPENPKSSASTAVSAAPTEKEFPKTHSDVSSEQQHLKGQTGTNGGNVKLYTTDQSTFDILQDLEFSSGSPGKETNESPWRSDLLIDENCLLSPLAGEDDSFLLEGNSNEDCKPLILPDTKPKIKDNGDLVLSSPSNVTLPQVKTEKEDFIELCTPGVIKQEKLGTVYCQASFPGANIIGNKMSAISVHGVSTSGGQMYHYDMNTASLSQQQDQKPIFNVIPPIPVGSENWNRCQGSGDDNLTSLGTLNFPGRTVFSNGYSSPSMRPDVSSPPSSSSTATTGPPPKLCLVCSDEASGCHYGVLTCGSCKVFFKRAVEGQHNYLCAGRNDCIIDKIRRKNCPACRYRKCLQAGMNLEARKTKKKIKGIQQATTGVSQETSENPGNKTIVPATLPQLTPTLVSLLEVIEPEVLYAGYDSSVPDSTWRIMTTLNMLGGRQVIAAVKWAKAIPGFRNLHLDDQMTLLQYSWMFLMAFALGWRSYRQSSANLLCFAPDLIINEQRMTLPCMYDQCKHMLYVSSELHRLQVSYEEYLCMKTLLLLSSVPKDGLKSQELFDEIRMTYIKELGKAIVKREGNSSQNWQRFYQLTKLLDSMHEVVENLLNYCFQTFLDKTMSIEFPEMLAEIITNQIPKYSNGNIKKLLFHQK
Chain of Androgen receptor (Homo sapiens) (P10275 whole entry, looked up): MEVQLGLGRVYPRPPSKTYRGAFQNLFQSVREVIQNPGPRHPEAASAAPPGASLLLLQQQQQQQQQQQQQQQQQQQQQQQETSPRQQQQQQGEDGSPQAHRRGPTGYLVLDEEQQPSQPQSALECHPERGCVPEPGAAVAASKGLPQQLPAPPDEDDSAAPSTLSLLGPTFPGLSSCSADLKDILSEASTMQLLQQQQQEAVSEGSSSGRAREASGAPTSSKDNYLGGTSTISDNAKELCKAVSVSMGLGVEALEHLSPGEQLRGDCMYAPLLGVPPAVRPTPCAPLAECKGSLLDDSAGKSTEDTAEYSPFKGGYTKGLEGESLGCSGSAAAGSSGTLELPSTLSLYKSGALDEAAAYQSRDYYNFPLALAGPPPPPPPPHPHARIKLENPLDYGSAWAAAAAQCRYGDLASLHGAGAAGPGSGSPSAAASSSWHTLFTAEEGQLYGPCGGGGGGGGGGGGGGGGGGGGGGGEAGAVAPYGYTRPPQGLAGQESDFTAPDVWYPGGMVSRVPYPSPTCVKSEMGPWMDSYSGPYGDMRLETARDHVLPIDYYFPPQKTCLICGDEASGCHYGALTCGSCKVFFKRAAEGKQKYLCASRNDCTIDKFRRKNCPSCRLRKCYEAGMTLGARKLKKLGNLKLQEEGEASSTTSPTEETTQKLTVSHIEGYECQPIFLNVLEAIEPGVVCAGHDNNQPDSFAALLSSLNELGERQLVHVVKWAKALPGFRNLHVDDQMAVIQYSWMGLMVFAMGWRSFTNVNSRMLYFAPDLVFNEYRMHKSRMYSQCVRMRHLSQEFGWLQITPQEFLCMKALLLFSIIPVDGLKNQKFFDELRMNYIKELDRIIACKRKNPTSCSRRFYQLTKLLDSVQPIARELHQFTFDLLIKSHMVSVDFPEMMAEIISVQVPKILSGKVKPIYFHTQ
Chain of Estrogen receptor (Homo sapiens) (P03372 whole entry, looked up): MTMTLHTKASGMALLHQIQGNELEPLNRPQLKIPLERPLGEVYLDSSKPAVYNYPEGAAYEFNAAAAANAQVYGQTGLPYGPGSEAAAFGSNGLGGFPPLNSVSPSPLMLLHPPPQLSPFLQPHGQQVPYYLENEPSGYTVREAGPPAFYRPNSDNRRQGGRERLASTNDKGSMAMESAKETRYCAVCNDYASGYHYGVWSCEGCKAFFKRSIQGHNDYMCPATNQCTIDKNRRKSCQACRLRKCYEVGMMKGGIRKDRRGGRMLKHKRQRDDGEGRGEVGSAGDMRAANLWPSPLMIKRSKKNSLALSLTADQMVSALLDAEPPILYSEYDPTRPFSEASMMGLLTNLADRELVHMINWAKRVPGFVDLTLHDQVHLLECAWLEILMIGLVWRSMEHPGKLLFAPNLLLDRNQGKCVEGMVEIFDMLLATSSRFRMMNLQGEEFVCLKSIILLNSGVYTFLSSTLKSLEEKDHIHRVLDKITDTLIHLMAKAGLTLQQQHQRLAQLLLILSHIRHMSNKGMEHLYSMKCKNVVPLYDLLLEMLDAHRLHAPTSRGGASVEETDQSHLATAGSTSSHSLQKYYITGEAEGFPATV
Chain of Ubiquitin carboxyl-terminal hydrolase 1 (Homo sapiens) (O94782 whole entry, looked up): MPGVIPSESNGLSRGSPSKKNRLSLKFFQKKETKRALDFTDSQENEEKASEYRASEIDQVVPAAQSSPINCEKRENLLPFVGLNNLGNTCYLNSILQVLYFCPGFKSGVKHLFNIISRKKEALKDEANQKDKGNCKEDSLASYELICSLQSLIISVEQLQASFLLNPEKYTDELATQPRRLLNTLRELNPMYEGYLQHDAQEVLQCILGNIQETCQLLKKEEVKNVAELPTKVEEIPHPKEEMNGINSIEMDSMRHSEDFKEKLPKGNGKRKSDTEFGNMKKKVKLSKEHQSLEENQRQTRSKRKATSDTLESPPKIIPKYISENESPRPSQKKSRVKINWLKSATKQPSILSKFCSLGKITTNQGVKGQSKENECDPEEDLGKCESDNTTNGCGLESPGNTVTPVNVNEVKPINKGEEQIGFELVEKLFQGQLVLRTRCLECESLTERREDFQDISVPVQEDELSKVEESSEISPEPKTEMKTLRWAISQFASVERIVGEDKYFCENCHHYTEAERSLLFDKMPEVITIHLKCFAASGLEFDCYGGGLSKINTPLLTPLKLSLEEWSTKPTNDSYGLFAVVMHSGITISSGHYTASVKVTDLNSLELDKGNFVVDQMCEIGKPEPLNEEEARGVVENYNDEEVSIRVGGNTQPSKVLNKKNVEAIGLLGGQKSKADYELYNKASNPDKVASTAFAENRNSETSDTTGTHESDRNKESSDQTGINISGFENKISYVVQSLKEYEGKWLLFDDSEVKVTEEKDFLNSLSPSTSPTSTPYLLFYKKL
Chain of Bile acid receptor (Homo sapiens) (Q96RI1 whole entry, looked up): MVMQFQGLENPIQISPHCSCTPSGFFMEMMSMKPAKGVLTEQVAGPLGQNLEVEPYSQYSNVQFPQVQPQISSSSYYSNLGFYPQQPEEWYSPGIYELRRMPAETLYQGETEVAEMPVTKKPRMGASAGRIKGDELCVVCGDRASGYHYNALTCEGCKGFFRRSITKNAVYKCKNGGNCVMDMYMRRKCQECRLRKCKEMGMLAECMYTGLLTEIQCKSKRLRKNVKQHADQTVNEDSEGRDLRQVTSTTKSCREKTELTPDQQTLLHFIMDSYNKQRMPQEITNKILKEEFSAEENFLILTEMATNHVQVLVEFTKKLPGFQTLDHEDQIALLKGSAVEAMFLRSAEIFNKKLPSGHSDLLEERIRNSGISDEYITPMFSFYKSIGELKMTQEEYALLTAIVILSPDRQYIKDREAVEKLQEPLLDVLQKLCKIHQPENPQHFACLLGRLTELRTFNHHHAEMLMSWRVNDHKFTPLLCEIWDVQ

CN(C)c1ccc(N=NS(=O)(=O)O)cc1
49.1%: max response [4]
inactive: activation [1] -16.2% | outcome [2] | activation [3] 14.4% and -3.49% | Potency [5] | outcome [6]

C=CCCCCCCCCC(=O)O
inactive: Potency [7] | outcome [8] | Potency [9] | activation [3] -3.95% | Potency [10] | outcome [11] | outcome [6]

O=c1cc(-c2ccccc2)oc2ccccc12
inactive: outcome [8] | Potency [9] | activation [1] -23.6% and -8.95% | activation [3] -9.59% and -14.8% | Potency [5] | outcome [11] | outcome [6]
43.6%: max response [4]

CC1(C)S[C@@H]2[C@H](NC(=O)[C@H](N)c3ccccc3)C(=O)N2[C@H]1C(=O)O
inactive: outcome [11]

N.N.N.N.N.N.N.N.N.N.N.N.N.N.O.O.[Ru+4].[Ru+5].[Ru+5]
active: Potency [12] 28.2 µM

O=C(O)/C=C\C(=O)O
inactive: activation [3] -2.26% | Potency [10] | Potency [5] | outcome [6]
-10.6%: max response [4]

O=C(O)[C@H](O)[C@@H](O)[C@H](O)[C@H](O)CO
inactive: Potency [7] | Potency [5] | outcome [11] | Potency [13] | outcome [6]
8.66%: max response [4]

S=c1[nH]c2ccccc2s1
inactive: Potency [7] | outcome [14] | activation [3] -4.66% and -1.91% | Potency [10] | Potency [5] | Potency [13] | outcome [6]
9.56%: max response [4]

CCCCCCCCCCCCCCCC(=O)OC(C)C
-23.5%: max response [4]
inactive: Potency [7] | Potency [5] | outcome [6]

CC1(C)C[C@@H]1C(=O)N/C(=C\CCCCSC[C@H](N)C(=O)O)C(=O)O
inactive: Potency [7]

Nc1cc(-c2ccncc2)c[nH]c1=O
inactive: Potency [9] | activation [1] 4.65% | outcome [2] | activation [3] -4.52% | Potency [10] | Potency [5] | outcome [11] | Potency [13] | outcome [6]
50.9%: max response [4]

NCCO
inactive: outcome [8] | activation [3] 1.21% | Potency [10]
active: Potency [9] 12.6 µM

O=C1CN(/N=C/c2ccc([N+](=O)[O-])o2)C(=O)N1
inactive: outcome [8] | activation [3] 2.61% | Potency [10] | outcome [6]
inactive and 50.1 µM (active): Potency [7]

CN1[C@@H]2CC[C@H]1CC(OC(c1ccccc1)c1ccccc1)C2 (stereo not given in full)
inactive: Potency [7]

O=C(O)c1cc(O)c(O)c(O)c1
19.5%: max response [4]
inactive: Potency [7] | outcome [8] | activation [3] 2.04% | Potency [5] | outcome [11] | Potency [13] | outcome [6]

Nc1ccc(O)c(C(=O)O)c1
inactive: outcome [8] | Potency [9] | outcome [14] | activation [3] 1.83% and -3.75% | Potency [10] | Potency [5] | outcome [11] | Potency [13] | outcome [6]
9.11%: max response [4]
active: Potency [7] 39.8 µM and 11.2 µM

N#C/C(=C\c1c[nH]c2ccccc12)C(=O)c1ccc(O)c(O)c1
inactive: Potency [7] | Potency [12] | Potency [15]

NC(=O)C(c1ccccc1)(c1ccccc1)[C@@H]1CCN(CCc2ccc3c(c2)CCO3)C1
inactive: Potency [7]
